Hits are enriched below; roughly 19% of the tested compounds scored in any of these assays.
TGFb SMAD3 inh: TGF-b pathway inhibition; HepG2 CAGA-GFP TGF-b/SMAD3 reporter, GFP fluorescence, 18 h; TGF-beta stimulated, 500 pg/mL final; AID 588855; 410,000 tested, 1.2% active; Potency, µM (series often up to 46.1 µM), inactives show top-dose activity, negative = inhibition, most hits filed as inhibitors; note: potency is the fitted concentration of half-maximal effect; % is set by controls: 0 for no effect and ±100 for the full control effect; nearly all actives have a fitted effect of over 65% in size
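HEPG2 CAGA-GFP reporter cells (1000/well, DMEM with 1% FBS) received compounds, then recombinant TGF-beta at 500 pg/mL final for 18 hours at 37 degrees C. Per-cell GFP summed per well was normalised to unstimulated and stimulated DMSO controls before curve fitting.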
IL-1B inflam inh: blocks inflammasome-driven IL-1 beta release | THP-1 LPS/ATP IL-1B secretion, AlphaLISA, 16 h; active compounds read low | AID 743279 | 360,000 tested, 4.7% active | activity change, % at 57.5 µM; in the data active = activity change below about -50%; inconclusive = mostly about -30% to -49%; note: % is set by controls: 0 for no effect and ±100 for the full control effect
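Secreted IL-1B measured by AlphaLISA bead assay after 16 h compound exposure of THP-1 cells; compounds (final up to 57.5 uM) added 1 h before LPS (250 ng/mL) and ATP (1.25 mM) stimulation; lower signal means less secretion.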
DT40 TDP1 CPT: growth inhibition of DT40 Tdp1-/-;hTDP1 cells with camptothecin (screen for TDP1 inhibitors). Potency, µM (series often up to 46.2 µM), for inactives: top-dose activity change, negative = growth inhibition, hits mostly inhibitors. AID 686979. chicken DT40 Tdp1-/-;hTDP1 cells + 20 nM CPT, ATP luminescence, 48 h. 420,000 tested, 12% active; note: potency is the fitted concentration of half-maximal effect; % is set by controls: 0 for no effect and ±100 for the full control effect; nearly all actives have a fitted effect of over 55% in size
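Chicken DT40 Tdp1-/- cells stably complemented with human TDP1 were seeded at 400 cells/well in medium containing 20 nM camptothecin, exposed to pin-transferred compounds, and grown at 37 °C for at least 48 hr. Viability was read as ATP luminescence.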
DT40 TDP1 no CPT: qHTS for Inhibitors of human tyrosyl-DNA phosphodiesterase 1 (TDP1): qHTS in cells in absence of CPT. DT40 Tdp1-/- hTDP1 cells, no CPT, ATP luminescence, 48 h. Potency, µM (titrated, usually from 46.2 µM), for the others: top-dose activity change, negative = growth inhibition, most hits filed as inhibitors. 420,000 tested, 15% active; note: potency is the fitted concentration of half-maximal effect; % is set by controls: 0 for no effect and ±100 for the full control effect; nearly all actives have a fitted effect of over 55% in size
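DT40 Tdp1-/-;hTDP1 cells, no CPT (DMSO vehicle only), 400 cells/well; compounds pin-transferred; ≥48 hr, 37 °C; CellTiter-Glo 30 min RT dark, luminescence read.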
HepG2 viability: HepG2 cytotoxicity, counter-screen for TGF-b inhibitors | HepG2 CAGA-GFP viability, ATP luminescence, 18 h | Potency, µM (titrated, usually from 46.1 µM), without a hit: top-dose activity change, negative = cytotoxicity, most hits filed as cytotoxic | 410,000 tested, 0.76% active; note: potency is the fitted concentration of half-maximal effect
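HepG2 CAGA-GFP cells (1000/well, DMEM with 1% FBS) received compound, then TGF-beta at 500 pg/mL final, and were incubated 18 hours at 37 degrees C. Viability was read by CellTiter-Glo luminescence. Media-only wells were set as complete cell-killing and DMSO as no toxicity.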
TDP1 block: TDP1 (human) enzyme inhibition; 350,000 tested, 0.28% active; recombinant TDP1, AlphaScreen DNA substrate cleavage; Potency, µM (highest dose often 130 µM), inactives show at the top dose activity change, negative = inhibition, actives largely listed as inhibitors; note: potency is the fitted concentration of half-maximal effect; % is set by controls: 0 for no effect and ±100 for the full control effect; nearly all actives have a fitted effect of over 40% in size
Target sequence (Q9NUW8 whole entry, looked up): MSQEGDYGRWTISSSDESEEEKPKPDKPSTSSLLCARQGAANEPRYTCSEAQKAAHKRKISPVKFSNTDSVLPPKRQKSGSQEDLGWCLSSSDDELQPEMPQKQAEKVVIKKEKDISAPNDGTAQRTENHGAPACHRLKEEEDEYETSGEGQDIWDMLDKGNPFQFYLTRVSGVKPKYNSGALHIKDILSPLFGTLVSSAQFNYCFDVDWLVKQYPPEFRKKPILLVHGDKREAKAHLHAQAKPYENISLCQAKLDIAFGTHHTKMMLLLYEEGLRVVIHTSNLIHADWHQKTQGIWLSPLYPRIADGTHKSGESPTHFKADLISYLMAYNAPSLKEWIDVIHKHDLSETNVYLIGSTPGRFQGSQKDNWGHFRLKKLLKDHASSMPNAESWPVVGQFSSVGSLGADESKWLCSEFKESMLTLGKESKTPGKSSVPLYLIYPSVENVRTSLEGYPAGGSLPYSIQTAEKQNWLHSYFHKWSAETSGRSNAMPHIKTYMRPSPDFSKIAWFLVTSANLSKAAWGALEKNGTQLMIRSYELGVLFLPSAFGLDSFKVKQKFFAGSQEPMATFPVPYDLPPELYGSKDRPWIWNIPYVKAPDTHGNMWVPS
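Recombinant human Tdp1 (E. coli-expressed, 1 nM final) preincubated with compounds 15 min at room temperature, then 5'-biotin/3'-phosphotyrosine-FITC DNA substrate (15 nM final) added for 5 min. AlphaScreen beads (10 ug/ml final) added 10 min; cleavage lowers signal.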
* = called active by the depositor; ? = inconclusive; / = no result shown; [ ] = dose if it differs, or a comment. Unless noted, calls come from the whole dose curve; as a rule, active = well fitted curve in the direction sought with a large enough effect; inconclusive = small, poorly fitted or top-dose-only effect, or another doubt; inactive = no such curve, though single readings can be large; an effect the other way counts as inactive or inconclusive.

SMILES	TGFb SMAD3 inh	IL-1B inflam inh	DT40 TDP1 CPT	DT40 TDP1 no CPT	HepG2 viability	TDP1 block
Clc1ccc(-n2ncc3c(NCCCn4ccnc4)ncnc32)cc1	?	-18	?	-24%	6%	6%
COc1ccccc1N(C)S(=O)(=O)c1ccc(C(=O)NCC2CCCCC2)cc1	-29%	0	?	18µM*	-14%	0%
COc1ccc(/C=C/C(=O)CC(=O)/C=C/c2cccc(O)c2OC)cc1O	/	/	6.6µM*	3µM*	/	19%
COc1ccc(C2=NN3C(C2)c2ccccc2OC32C(=O)N(C)c3ccccc32)cc1 (centres undefined)	?	-5	?	21µM*	-3%	8%
Cc1cccc(-n2c(=O)c3c(c4cc(C)ccc4n3C)n(CC(=O)Nc3ccc(C)cc3C)c2=O)c1	9%	/	1%	19%	4%	-3%
COC(=O)c1ccc(OCC2c3cc(OC)c(OC)cc3CCN2C(=O)c2cccc(C)c2)cc1 (centres undefined)	?	/	21µM*	16µM*	-15%	3%
C=C(C)C(=O)Oc1ccc(N=Nc2ccc(C)cc2)ccc1=O	?	?	10µM*	2.9µM*	-32%	/
CC(C)n1cc(NC(=O)c2cc(-c3ccccc3)on2)cn1	?	18	5.2µM*	3.7µM*	-3%	6%
COC(=O)/C=C/COc1ccccc1[N+](=O)[O-]	13%	1	9.2µM*	13µM*	2%	-12%
N#CC(c1ccc(N)cc1)C(CC(=O)c1ccccc1)c1ccccc1 (centres undefined)	11%	-16	?	29µM*	3%	/
Fc1ccc(NC(=S)Nc2cccc3ccccc23)cc1F	-24%	2	?	16µM*	-16%	3%
CCc1cccc(C)c1Nc1c(-c2ccc(SC)cc2)nc2sccn12	20µM*	/	?	23µM*	-39%	11%
Cc1ccc(S(=O)(=O)N2CCN(C(=O)N3CCCC3)CC2)cc1	-13%	3	-9%	1%	-9%	/
COC(=O)N/N=C/c1cn(Cc2ccc(F)cc2)c2ccccc12	5µM*	-24	-28%	?	-53%	/
CCOc1cc(/C=C2\SC(=Nc3ccc(CC)cc3)NC2=O)ccc1OCC(=O)O	?	18	-3%	-8%	-20%	/
Cc1cc(C(=O)Nc2cccc(-c3nc(CNC(=O)c4ccc[n+]([O-])c4)c(C)o3)c2)c(C)o1	/	/	-8%[9.04 µM]	?	/	/
Cc1nn(Cc2noc(C(=O)NCc3cccc(F)c3)n2)c(C)c1Br	-21%	/	2%	-9%	-28%	5%
Cc1cc(C(=O)COc2ccc(C#N)cc2)c(C)n1CC1CCCO1 (centres undefined)	0%	-6	29µM*	13µM*	-7%	5%
Cc1ccc(S(=O)(=O)c2nnn3c2nc(N2CCC(C)CC2)c2cc(Cl)ccc23)cc1C	0%	/	?	21µM*	1%	0%
N=C1/C(=C/c2cccn2-c2ccc([N+](=O)[O-])cc2)C(=O)N=C2SC=CN12	3%	0	-21%	?	2%	0%
COc1cc(CC(=O)Nc2ccc3nc(SC)sc3c2)cc(OC)c1OC	-16%	77	?	21µM*	-10%	/
Cn1nccc1C(=O)Oc1cccc(/C=N/NC(=O)c2ccccc2O)c1	-1%	2	-8%	-15%	-23%	-3%
CN(C)c1ccc(/C=N/NC(=O)CNC(=O)c2ccc3c(c2)OCCO3)cc1	?	24	-8%	11%	2%	6%
COc1ccc(C2Nc3ccccc3C(=O)N2Cc2ccco2)cc1COc1ccc(NC(C)=O)cc1 (centres undefined)	-2%	-7	?	11µM*	0%	5%
Cc1ccc(C(NC(=O)C2CCN(Cc3ccc(Cl)c(Cl)c3)CC2)c2ccccn2)cc1 (centres undefined)	-17%	/	?	1.3µM*	1%	/
